Laboratory results taken from PubChem BioAssay (EPA / NIEHS).
“And” between values parts separate entries of the source, which are not always exact repeats. Equal values may be shown once. Where a structure was tested more than once in an assay, its records may differ in their call. The source made the active and inactive calls. Rule for the calls: active = hit-call score of the fitted dose curve at least 0.9, where 1 is the maximum; inactive = score below 0.9.

Tests used:
[1] = CCTE_Shafer_MEA_dev_correlation_coefficient_mean: CCTE's Neural Network Formation Assay for Mean Correlation Coefficient, Shafer Lab (AID 2284093);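 for AC50: well mean pairwise spike train correlation integrated as AUC over recording days 5 to 12; potency fitted for loss of correlation relative to DMSO vehicle wells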
Summary of the method: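 Primary rat cortical neurons on PEI-coated 48-well MEA plates (16 electrodes/well) were exposed from plating day 0 through DIV12, with compound renewed at DIV5 and 9. Pairwise spike correlations were averaged per well; trapezoidal AUC across DIV5, 7, 9, 12.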

[2] = CCTE_Mundy_HCI_Cortical_Synap_Neur_Matur_NeuriteSpotCountPerNeuriteLength: CCTE's Synaptogenesis and Neurite Maturation Assay in rat cortical cells for Neurite Spot Count per Neurite Length, Mundy Lab (AID 2284210)
Summary of the method: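 Primary rat cortical neurons, compound exposure DIV 7–12, 288.33 h endpoint. Hoechst, anti-MAP2 and anti-synaptophysin labelling; neurite-associated puncta per neurite length scored by automated imaging relative to DMSO controls.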

[3] = CCTE_Mundy_HCI_Cortical_Synap_Neur_Matur_BPCount: CCTE's Synaptogenesis and Neurite Maturation Assay in rat cortical cells for Branch Point Count, Mundy Lab (AID 2284211)
Summary of the method: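 Branch point number is quantified by automated imaging of fluorescently labelled neurites and synapses in rat primary cortical neurons exposed from DIV 7 to DIV 12. Activity is analysed relative to DMSO negative control.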

[4] = CCTE_Mundy_HCI_Cortical_NOG_NeuriteCount: CCTE's Neurite Outgrowth Assay in rat cortical cells for Neurite Count, Mundy Lab (AID 2284212);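 note: cells fixed about two days after chemical exposure began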
Summary of the method: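 Neurite number per cell from high-content imaging of betaIII-tubulin immunostaining, with Hoechst nuclear counterstain.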

[5] = CCTE_Mundy_HCI_Cortical_NOG_NeuriteLength: CCTE's Neurite Outgrowth Assay in rat cortical cells for Neurite Length, Mundy Lab (AID 2284213);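 for AC50: neurites imaged about 48 to 50 h after chemical exposure began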
Summary of the method: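 Neurite length was read by high-content imaging of βIII-tubulin-labelled neurites in rat primary cortical cultures. Activity was fitted relative to DMSO.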

[6] = IUF_NPC1b_proliferation_BrdU_72hr: Leibniz Research Institute for Environmental Medicine (IUF) 72-hour Neural Progenitor Cell Bromodeoxyuridine (BrdU) Proliferation Assay (NPC1b) (AID 2284207)
Summary of the method: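 Proliferation of primary human neural progenitor cells: 72 h compound treatment at 37C, 5% CO2, pH 7.2-7.6, in EGF/FGF-containing medium. Readout is BrdU uptake (last 16 h) by chemiluminescent ELISA, normalised to DMSO.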

[7] = IUF_NPC1a_proliferation_area_72hr: Leibniz Research Institute for Environmental Medicine (IUF) 72-hour Neural Progenitor Cell Proliferation Area Assay (NPC1a) (AID 2284208)
Summary of the method: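 Spheres of 0.3 mm are plated singly in growth-factor medium and exposed from day 0. After three days at 37C and 5% CO2, sphere area is measured by phase contrast imaging, with activity referenced to DMSO.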

[8] = IUF_NPC1_viability_72hr: Viability Assessment at 72 hours in the Leibniz Research Institute for Environmental Medicine (IUF) Neural Progenitor Cell Proliferation Assay (NPC1) (AID 2284209)
Summary of the method: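 Each well receives one 0.3 mm progenitor sphere from fetal brain cortex; test chemical is added at plating and left three days. Viability comes from alamar blue fluorescence, multiplexed with LDH and BrdU readouts in the same well.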

[9] = UKN2_HCS_IMR90_neural_migration: University of Konstanz (UKN) Leist Lab Neural Crest Cell Migration Assay in human induced IMR90 Pluripotent Stem Cells (UKN2) (AID 2284204); settings: actives raise or lower the signal
Summary of the method: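 Migration of human IMR90-derived neural crest cells into a stopper-defined gap is imaged after 24 h chemical treatment. Activity is fitted bidirectionally relative to DMSO.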

[10] = UKN4_HCS_LUHMES_neurite_outgrowth: University of Konstanz (UKN) Leist Lab Neurite Outgrowth Assay in human LUHMES cells (UKN4) (AID 2284206); settings: actives raise or lower the signal
Protocol: UKN4_HCS_LUHMES is a cell-based, multiplexed-readout assay screening for neurite outgrowth and cell viability that uses LUHMES, a human central nervous system cell line, with measurements taken at […] after chemical dosing in a microplate: 96-well plate. UKN4, also referred to as NeuriTox, is an assay that uses LUHMES neuronal precursors as a model of dopaminergic neuronal differentiation. Following a 2-day differentiation period, cells are exposed to chemicals for 24 hr and neurite area is evaluated as a marker of neurite outgrowth using high-content imaging of cells stained with calcein AM. Cell viability is assessed using stain Hoechst H-33342.UKN4_HCS_LUHMES_neurite_outgrowth is an assay component measured from the UKN4_HCS_LHUMES assay. It is designed to make measurements of neurite outgrowth, a form of morphology reporter, as detected with Fluorescence intensity signals by HCS Fluorescent Imaging.The assay endpoint UKN4_HCS_LUHMES_neurite_outgrowth was analyzed with bidirectional fitting relative to DMSO as the negative control and baseline of activity. Using a type of morphology reporter, gain or loss-of-signal activity can be used to understand developmental effects. To generalize the intended target to other relatable targets, this assay endpoint is annotated to the neurodevelopment intended target family, where the subfamily is neurite outgrowth.
Proliferating LUHMES cells are seeded in proliferation medium for 24 hours. Day 0: Medium is changed from proliferation medium to differentiation medium. Day 2: Cell number reaches about 30-40 Mio per T175 flask. Cells are trypsinized and replated onto 96-well plates (30000 cells/well in 90 ul) in differentiation medium without cAMP and GDNF. At about 30 min - 2 hours after seeding, when cells have attached, the compounds are added (10 ul of each dilution; total volume 100 ul). Day 3: 23.5 h after toxicant treatment, cells are live-stained with H-33342 and calcein-AM and incubated for 30 min. After 24 h of treatment (including staining), the cells are imaged using a high-content microscope (Cellomics).

Measured: AC50

FC(F)(F)C(F)(F)C(F)(F)C(F)(F)C(F)(F)C(F)(F)I
inactive: [1]

OC(Cn1cncn1)(Cn1cncn1)c1ccc(F)cc1F
inactive: [1] | [2] | [3] | [4] | [5]

COc1cc2c(c(OC)c1OC)-c1ccc(OC)c(=O)cc1[C@@H](NC(C)=O)CC2
active: [1] 0.0234 µM | [3] 0.0374 µM | [4] 17.2 nM | [5] 12.4 nM
inactive: [2]

C[C@]12C=CC(=O)C=C1CC[C@H]1[C@@H]3C[C@@H](O)[C@](O)(C(=O)CO)[C@@]3(C)C[C@H](O)[C@@]12F
active: [1] 0.202 µM | [2] 23.9 µM | [3] 2.18 µM | [4] 22700 nM | [5] 19700 nM

O=C(Cl)C(F)(F)C(F)(F)C(F)(F)C(=O)Cl
inactive: [1]

NNC(=O)c1ccncc1
inactive: [1] | [2] | [3] | [4] | [5]

CC[C@H](C)C(=O)O[C@H]1C[C@H](O)C=C2C=C[C@H](C)[C@H](CC[C@@H](O)C[C@@H](O)CC(=O)O)[C@H]21
active: [1] 4.32 µM

Cn1cc[nH]c1=S
not listed: [9] | [10]
inactive: all other assays above

c1ccc2c(c1)-c1cccc3c1c-2cc1ccccc13
inactive: [1]

Nc1ccn([C@@H]2O[C@H](CO)[C@@H](O)[C@@H]2O)c(=O)n1
inactive: [9] | [10] | [6] | [2] | [3]
active: [1] 89.9 nM and 112 nM | [7] 109 nM | [8] 0.000191 mM | [2] 23.2 µM | [3] 7.42 µM | [4] 9.69 µM and 4.75 µM | [5] 9.08 µM and 3.77 µM

CCCC(CCC)C(=O)O
active: [10] 7.76 mM | [6] 1.04 mM | [8] 2.09 mM
not listed: [7]
inactive: all other assays above

c1ccc2cc3ccccc3cc2c1
inactive: [1] | [2] | [3] | [4] | [5]

NCC(F)(F)C(F)(F)C(F)(F)C(F)(F)F
inactive: [1]

OC(O)(C(F)C(O)(O)C(F)(F)F)C(F)(F)F
inactive: [1]
active: [1] 2.98 µM

NC(=O)N1c2ccccc2C=Cc2ccccc21
active: [10] 0.15 mM
not listed: [6] | [7] | [8]
inactive: all other assays above

CCOc1ccc2[nH]cc(C(=O)NCc3ccccc3)c(=O)c2n1
inactive: [1]

FC(F)(F)COC(OCC(F)(F)F)OCC(F)(F)F
inactive: [1]

CCN(CC)C(=S)SSC(=S)N(CC)CC
active: [1] 110 nM and 63.3 nM

OCCC(F)(F)C(F)(F)C(F)(F)C(F)(F)F
active: [1] 3.75 µM
